Results taken from PubChem BioAssay (NCI).
This is part of a sample that, as a whole, favours compounds with a hit. Of some 79,000 tested, about 15% had one in any assay. Unmarked numbers belong to inactive results. Calls of active or inactive are those of the source. Cut-off read from the data, not from the text of the source: active = growth inhibition above about 70%; inactive = the rest.

How the values were obtained:
[1] = NCI Yeast Anticancer Drug Screen. Data for the rad50 strain (AID 155);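 note: 0% = growth of vehicle-only cultures of the same strain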; conditions: S. cerevisiae rad50 strain growth inhibition; at 50.0 µM; stronger effect = higher value
How it was run: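 Genetically altered yeast (DNA repair pathway); compound treatment; growth inhibition vs vehicle ctrl.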

[2] = NCI Yeast Anticancer Drug Screen. Data for the mec2-1 strain (AID 157); conditions: S. cerevisiae mec2-1 strain, at 50.0 µM, stronger effect = higher value
How it was run: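 Cells of the genetically defined mec2-1 yeast strain are incubated with test compound. Inhibition of growth is calculated against vehicle-treated controls.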

[3] = NCI Yeast Anticancer Drug Screen. Data for the sgs1 mgt1 strain (AID 161);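 note: 0% = growth of cultures given vehicle only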; conditions: S. cerevisiae sgs1 mgt1 strain, at 50.0 µM, stronger effect = higher value
How it was run: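 Test agents were incubated with a DNA-repair-mutant yeast strain. Growth was then read and compared against vehicle-treated controls.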

[4] = NCI Yeast Anticancer Drug Screen. Data for the cln2 rad14 strain (AID 165);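 note: 0% = growth equal to vehicle treated cultures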; conditions: S. cerevisiae cln2 rad14 strain, at 50.0 µM, stronger effect = higher value
How it was run: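 The screen exposed genetically defined yeast (cln2 rad14) to test compounds and scored growth inhibition relative to vehicle-treated controls.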

[5] = NCI Yeast Anticancer Drug Screen. Data for the bub3 strain (AID 167); conditions: S. cerevisiae bub3 mutant strain, at 50.0 µM, stronger effect = higher value
How it was run: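 Yeast carrying a defined mutation is treated with each compound, and growth is compared with that of vehicle-exposed cells to give inhibition.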

[6] = NCI Yeast Anticancer Drug Screen. Data for the mlh1 rad18 strain (AID 175); conditions: S. cerevisiae mlh1 rad18 strain growth inhibition; at 50.0 µM; stronger effect = higher value
How it was run: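 Compound-treated yeast growth, normalised to vehicle controls. Strain bears defined DNA repair mutations.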

SMILES	growth inhibition [1]	growth inhibition [2]	growth inhibition [3]	growth inhibition [4]	growth inhibition [5]	growth inhibition [6]
CC(=O)c1cccc(NC(=O)N(C)C2CCCCC2)c1	5.65%	13.7%	-3.65%	-15.6%	-7.45%	-22.1%
C=CCC1(C(C)C(O)c2cc(OC)c(OC)c(OC)c2)CC(O)C=CC12OCCO2 (configuration not stated)	13.9%	-17.3%	1.5%	14.9%	16.2%	24.6%
O=C(c1cccc([N+](=O)[O-])c1)N1CCCCC1	1.4%	-11.8%	16.2%	-17.1%	4.1%	-5.05%
CCN(c1ccccc1)S(=O)(=O)c1ccccc1N	-0.75%	-13.2%	10.7%	14.4%	-3.6%	-0.4%
Cc1no[n+]([O-])c1C(=O)NN	6.35%	6.6%	-14.3%	-46.8%	-20.1%	-12.4%
N#Cc1ccc(OCCCOc2ccc(C#N)cc2)cc1	8.15%	12.2%	9.65%	5.3%	46.2%	-4.15%
CCN(C=O)c1ccccc1	15.7%	-7.55%	-6.95%	-0.8%	5.95%	6.55%
Nc1nnc2nc(CC(=O)c3ccccn3)/c(=C/C(=O)c3ccccn3)n12	-7.3%	-13.7%	-2.8%	-43.3%	-26.9%	-23.1%
CCN(CCO)CC(=O)c1cc(Cl)ccc1OC	-3.85%	13.6%	16.2%	-37%	6.55%	19.4%
O=C(Nc1nnc(C(F)(F)F)s1)c1c(F)cccc1F	7.75%	16.7%	24.9%	19.5%	37%	30.1%
CC1(SCC(N)C(=O)O)CC(=O)NC1=O (configuration not stated)	-40.5%	-33.1%	-64.5%	-36.8%	-39.2%	-40.1%
CC(C)c1cc(C(F)(F)F)nc(NNc2nc(C(C)C)cc(C(F)(F)F)n2)n1	-19.6%	-25.1%	-16.5%	-13.2%	-15.4%	-34.1%
COc1cc(/C=C(\OC(C)=O)c2ccc3c(c2)OCO3)cc(OC)c1OC	-5%	-0.95%	33.2%	13.6%	44%	-19.1%
O=C(NCCSC(=O)Nc1ccccc1)Nc1ccccc1	0%	14.8%	5.25%	-10%	29.1%	8.55%
O=C(Nc1nc2ncn(CCNCc3ccccc3)c2c(=O)[nH]1)c1ccccc1	-7.75%	-22.8%	6.25%	10.6%	15.4%	24.6%
CCCCCN(CCCCC)c1ccc(/C=C/c2ccnc3ccccc23)cc1	1.6%	7.05%	22.9%	-15.7%	-10.2%	14.6%
CCC1(CCC(C)C)C(=O)NC(=Nc2ccccc2)N(c2ccccc2)C1=O (configuration not stated)	18.7%	7.95%	-0.65%	1.55%	4.45%	10.1%
CC(=O)Nc1c(F)c(F)c(F)c(F)c1F	20.1%	2.2%	-11.7%	-35%	14.3%	-13.1%
c1csc(C(NC2=NCCO2)C2CC2)c1 (configuration not stated)	-32.9%	-11.2%	-22.9%	-25.1%	-27.5%	41.8%
CN(CCS)C(=N)N	4.75%	-14.9%	2.55%	7.8%	-0.65%	-11.4%
O=c1[nH]c2cc(Cl)ccc2nc1/C(=N\O)C(O)c1ccc(Cl)cc1Cl (configuration not stated)	-9.9%	-24.4%	-0.35%	20.6%	-5.6%	-13.2%

SMILES	growth inhibition [1]	growth inhibition [2]	growth inhibition [3]	growth inhibition [4]	growth inhibition [5]	growth inhibition [6]
CNC(=S)NNC1=NCCCCN1	-41.2%	-20%	-16.1%	3.9%	2.1%	-16.1%
SC1c2cc(Cl)ccc2-c2c(Cl)cc(Cl)cc21 (configuration not stated)	-2.7%	3.35%	-6.05%	9.1%	10.6%	-11.8%
CCCCN1CCSC1=S	99.5% (active)	99.7% (active)	98.2% (active)	98% (active)	99.5% (active)	99.5% (active)
O=C(/C=C\c1ccccc1)OCc1ccccc1CN1CCCCC1	15.7%	11.7%	17.2%	14.6%	10.4%	12.8%
CCOC(=O)C(=[N+]=[N-])C(=O)c1cc2ccccc2oc1=O	-19.2%	6.85%	13.6%	-0.55%	-13.7%	22.2%
C/C(CC(=O)Nc1cccc(Cl)c1C)=N\N=C(N)N	-10.2%	-27.6%	-15.2%	19.4%	-23%	-8.9%
CC(C)=C(OC(=O)c1ccccc1)C(C)(CC(C)(C)C)C(C)(C)C (configuration not stated)	13.1%	-55.3%	-10.3%	-100%	-26.5%	19.4%
CCOC(=O)C(C#N)(Cc1c(-c2ccccc2)[nH]c2ccccc12)NC(C)=O (configuration not stated)	-4.25%	0.75%	4.85%	-14.6%	7.9%	6.15%
COc1cc(/C=N/NC2=NCCN2)ccc1O	24.4%	11.8%	13.2%	14.8%	18.9%	11.8%
CC(C)CCCC(C)C1CCC2C3CC=C4CC(OC5CCC6(C)C(=CCC7C6CCC6(C)C(C(C)CCCC(C)C)CCC76)C5)CCC4(C)C3CCC12C (configuration not stated)	-0.05%	-12.8%	-17.1%	-10.7%	-1.75%	4.8%
CC(=O)Oc1ccc(Nn2c3ccccc3c3ccccc32)c(C)c1	56.6%	47.9%	36.1%	54.6%	41.4%	43%
COC(=O)c1cccc(Cl)n1	4.7%	-16.8%	-6.95%	1.05%	10.4%	7.85%
C[C@H](CCC(c1ccccc1)c1ccccc1)[C@H]1CC[C@H]2[C@@H]3CC[C@@H]4C[C@H](O)CC[C@]4(C)C3=CC[C@]12C	1.7%	-15.3%	4.1%	24.8%	-1.75%	9.45%
Cc1ccc(Cl)cc1NC(=O)Nc1cccc(C(F)(F)F)c1	3.3%	25.5%	14.2%	-5.4%	37.1%	8.95%
O=C(NCCCCN1CCCC1)C(c1cc2ccccc2s1)C1CCCCC1 (configuration not stated)	20.1%	9.25%	42.2%	4.25%	24.2%	33.1%
Nc1ncnc2c1nnn2CCCCCC(=O)O	-6.25%	27.8%	21.8%	-7.95%	11.8%	-13.9%
CN(CCO)CC(O)Cn1cnc2ncnc(N)c21 (configuration not stated)	21.2%	12%	28.7%	13.4%	7%	33.5%
COc1ccc(C2=Nn3c(nc4sc(C)c(C)c4c3=O)SC2)cc1	2.45%	-8.15%	-3.7%	19.1%	2.95%	-14.3%
Cc1cc(C)c2ccc(=O)[nH]c2n1	-2.8%	-9%	2.6%	-3.05%	8.75%	8.2%
CC1(C)CC2CC(CC(C)(C)C2=O)C1=O	-8.65%	-11%	-0.7%	5.05%	7.9%	-1.75%
Cc1cc2c(cc1C)[n+](=O)c(C(=O)CC(=O)C(=O)Nc1ccccc1C(C)C)c(C)n2[O-]	-26.4%	-4.75%	-51.6%	13.1%	-14.4%	-33.6%
